From PubChem BioAssay
Hits are enriched below; roughly 3.9% of the tested compounds scored in any of these assays.
HepG2 tox: kills HepG2 cells in TGF-b inhibitor counter-screen. HepG2 CAGA-GFP viability, ATP luminescence, 18 h. AID 588856. Potency, µM (titrated, usually from 46.1 µM), usual class: cytotoxic. actives 0.76% (n = 410,000)
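CellTiter-Glo luminescence gave cytotoxicity after 18 hours at 37 degrees C. The cells were HepG2 CAGA-GFP in 1% FBS DMEM, stimulated with 500 pg/mL TGF-beta after compound addition. %Activity was normalised to no-cell wells (complete cell-killing) and DMSO (no toxicity), and curves were fitted and classified.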
HT1080 IDH1KD tx: toxicity to HT-1080 IDH1 knockdown cells (counter line); HT-1080 IDH1 knockdown viability, ATP luminescence, 48 h; Potency, µM (doses to about 46.1 µM), hits mostly cytotoxic; actives 2% (n = 360,000)
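HT-1080-IDH1KD cells (IDH1 knocked down), 750/well in RPMI with 5% FBS, treated with compound 48 h at 37 degrees C. Viability by CellTiter-Glo luminescence, normalised to DMSO and no-cell wells; concentration-response curves classed.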
S2 tox: reduces viability in counter-screen for ATXN expression inhibitors. S2 cells (HEK-293 line with an ATXN2-luciferase reporter) viability, CellTiter-Fluor protease fluorescence, 24 h. AID 651635. Potency, µM (series often up to 56.7 µM), usual class: cytotoxic. actives 0.49% (n = 400,000); further: nearly all actives have a fitted effect of over 40% in size
ATXN2 expr inh: ATXN2 expression inhibition; HEK-293 ATXN2-luciferase reporter, luminescence, 24 h; actives 0.72% (n = 360,000); AID 1745845; Potency, µM (doses to about 57 µM), actives largely listed as inhibitors; further: nearly all actives have a fitted effect of over 55% in size
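ATXN2-luciferase reporter cells (luciferase flanked by upstream and downstream ATXN2 gene portions) were treated 24 h at 37 °C with compounds at up to 57 uM. SteadyGlo luminescence gave expression; GF-AFC fluorescence gave viability.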
TGFb SMAD3 inh: inhibitors of TGF-b signaling; HepG2 CAGA-GFP TGF-b/SMAD3 reporter, GFP fluorescence, 18 h; TGF-beta stimulated, 500 pg/mL final; Potency, µM (highest dose often 46.1 µM), most hits filed as inhibitors; actives 1.2% (n = 410,000); AID 588855; further: nearly all actives have a fitted effect of over 65% in size
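Inhibition of TGF-beta-driven CAGA-GFP reporter expression in HEPG2 cells is measured by cellular GFP fluorescence after 18 h stimulation with 500 pg/mL recombinant TGF-beta in 1% FBS medium at 37 degrees C.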
HT1080NT lethal: kills 2HG-producing HT-1080-NT fibrosarcoma cells; actives 1.6% (n = 360,000); Potency, µM (titrated, usually from 46.1 µM), usual class: cytotoxic; HT-1080-NT fibrosarcoma viability, CellTiter-Glo ATP luminescence, 48 h;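 further: NT is the 2HG producing partner of a matched IDH1 knockdown line; nearly all actives have a fitted effect of over 55% in size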
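Viability by CellTiter-Glo luminescence after 48 h compound exposure at 37C of HT-1080-NT cells (750/well, RPMI, 5% FBS). % activity scaled between DMSO wells and medium-only wells, then curve-fitted and categorized by curve class.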
Hits are given with their value; ! = not confirmed by another sample. The call rests on the fitted dose curve; in most records, active means well fitted curve in the direction sought with a large enough effect; inconclusive means small, poorly fitted or top-dose-only effect, or another doubt; inactive means no such curve, though single readings can be large; an effect the other way counts as inactive or inconclusive.

O=C(/C(N=Nc1cccc(C(F)(F)F)c1)=C(/O)c1cccs1)C(F)(F)F was read as HepG2 tox inactive, HT1080 IDH1KD tx 21µM, S2 tox inconclusive, ATXN2 expr inh inconclusive, TGFb SMAD3 inh 13µM and HT1080NT lethal inconclusive.
For N=c1n(CCN2CCCCC2)c2ccccc2n1CC(O)c1ccc(Cl)c(Cl)c1 (configuration not stated) the results were HepG2 tox 11.2µM, HT1080 IDH1KD tx 12.6µM, S2 tox inconclusive, ATXN2 expr inh 25.1µM, TGFb SMAD3 inh inconclusive and HT1080NT lethal 11.2µM.
`Cc1cc(C)c(CN2CCN(CCCn3cnc(C(=O)Nc4ccc(C)c(C)c4)n3)CC2)c(C)c1` gave HepG2 tox 18µM, HT1080 IDH1KD tx inconclusive, ATXN2 expr inh inconclusive, TGFb SMAD3 inh inconclusive and HT1080NT lethal inconclusive.
`COc1cccc(OCC(O)CN2CCN(c3ccccn3)CC2)c1` (configuration not stated) gave HepG2 tox inactive, HT1080 IDH1KD tx inactive, S2 tox inactive, ATXN2 expr inh inactive, TGFb SMAD3 inh inactive and HT1080NT lethal inactive.
Screening O=S(=O)(c1cccc(F)c1)N1CCC(Oc2ccc(-n3cnnn3)cc2)CC1 returned HepG2 tox inactive and TGFb SMAD3 inh inactive.
Cc1ccc(S(=O)(=O)c2c(C)nn(C(C)(C)C)c2OC(=O)c2ccco2)cc1 was read as HepG2 tox inactive, HT1080 IDH1KD tx inconclusive, S2 tox inactive, ATXN2 expr inh inactive, TGFb SMAD3 inh inconclusive and HT1080NT lethal 23.1µM.
Cc1ccc(CNC(=O)c2cc(-c3ccc(C)cc3)nc3n[nH]c(-c4cccc([N+](=O)[O-])c4)c23)cc1 was read as HepG2 tox inactive, S2 tox inactive, ATXN2 expr inh inactive and TGFb SMAD3 inh inactive.
COc1cccc2sc(N(CCCN(C)C)C(=O)c3ccc(S(=O)(=O)N4CCc5ccccc5C4)cc3)nc12 was read as HepG2 tox inactive, HT1080 IDH1KD tx inconclusive, S2 tox inconclusive, ATXN2 expr inh inconclusive, TGFb SMAD3 inh inconclusive and HT1080NT lethal inconclusive.
Screening Cc1onc(-c2ccccc2)c1CNS(=O)(=O)c1ccccc1 returned HepG2 tox 11.2µM, HT1080 IDH1KD tx inactive, S2 tox inactive, ATXN2 expr inh inactive, TGFb SMAD3 inh inactive and HT1080NT lethal inactive.
For CCOC(=O)C(=Cc1ccc(-n2ccnc2)cc1)C(=O)OCC the results were HepG2 tox inactive, HT1080 IDH1KD tx 5.8µM, ATXN2 expr inh inconclusive, TGFb SMAD3 inh inconclusive and HT1080NT lethal 10.3µM.
Screening Cc1nc(-[n+]2nc(-c3ccncc3)nn2-c2ccccc2)sc1C returned HepG2 tox inactive, HT1080 IDH1KD tx 10µM, S2 tox 14µM, ATXN2 expr inh inconclusive, TGFb SMAD3 inh inactive and HT1080NT lethal 26µM.
CCOC(=O)c1cnc2c(C)c(Cl)ccc2c1Nc1ccc(C)cc1C was read as HepG2 tox inactive, S2 tox inactive, ATXN2 expr inh inactive and TGFb SMAD3 inh inactive.
COC(=O)c1ccc(C2NC(c3ccc4c(c3)OCO4)=CC(c3ccccc3O)N2)cc1 (configuration not stated) was read as HepG2 tox inactive and TGFb SMAD3 inh 11.2µM.
COc1ccc(C)cc1NC(=O)c1cc(S(=O)(=O)N2CCC(C)CC2)cn1C was read as HepG2 tox inactive, S2 tox inactive, ATXN2 expr inh inactive and TGFb SMAD3 inh inactive.
`O=C(Nc1ccc(OCC(F)(F)C(F)F)c(C(F)(F)F)c1)c1ccc(Cl)cc1` gave HepG2 tox 18µM, HT1080 IDH1KD tx 15µM, S2 tox inactive, ATXN2 expr inh inconclusive, TGFb SMAD3 inh inconclusive and HT1080NT lethal 26µM.
Screening COc1ccc(N2CCN(C(=O)c3cccc(S(=O)(=O)N4CCc5ccccc54)c3)CC2)cc1 returned HepG2 tox inactive, HT1080 IDH1KD tx inactive, S2 tox inactive, ATXN2 expr inh inconclusive, TGFb SMAD3 inh inactive and HT1080NT lethal inactive.
`COc1ccccc1CNc1nc(NCCNC(C)=O)c2sccc2n1` gave HepG2 tox inactive, HT1080 IDH1KD tx inactive, S2 tox inactive, ATXN2 expr inh inactive, TGFb SMAD3 inh inactive and HT1080NT lethal inactive.
`COCCNC(=O)/C(C#N)=C/c1cc(Br)c(O)c(OC)c1` gave HepG2 tox inactive, HT1080 IDH1KD tx inactive, S2 tox inconclusive, ATXN2 expr inh inactive, TGFb SMAD3 inh inactive and HT1080NT lethal inactive.
